The record followed here is PubChem BioAssay AID485297 (National Center for Advancing Translational Sciences (NCATS), 2010).

Each structure is given as a SMILES string. About 9,100 (2.8%) of roughly 320,000 compounds were called active. Entries that show only a call come without a potency. About 3% were inconclusive and are not listed. The call rests on the fitted dose curve; in most records, active means well fitted activation curve with a large enough effect; inconclusive means small, poorly fitted or top-dose-only effect; inactive means no such curve, though single readings can be large or run the other way. For the sample, actives were picked, then their nearest neighbours and some compounds at random.
Potency means the concentration at half of the fitted maximal effect.

The assay in a line: qHTS Assay for Rab9 Promoter Activators. Further: nearly all actives have a fitted effect of over 60% in size. The settings on record: Huh7 Rab9 promoter-luciferase reporter, luminescence, 24 h; series mostly up to 9.22 µM. An outline of the steps: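 Stable Rab9-luc Huh7, 1500 cells/well, 2 h settle; cmpd in DMSO, 24 h, 37 °C/5% CO2; luciferase reagent 10 min RT; luminescence.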
Background: qHTS replaces the single test concentration by a dilution series.
As to `CCc1noc(C)c1C(=O)N1CCN(S(=O)(=O)c2cccc(C(F)(F)F)c2)CC1`, the Potency entry is “inactive”.

As for `Cc1ccc(NC(=O)CNCc2ccccn2)cc1S(=O)(=O)N(C)C`, the Potency entry is “inactive”.

For `NS(=O)(=O)c1ccc(CNC(=O)c2cccc(S(=O)(=O)N3CCc4ccccc43)c2)cc1`, the Potency result was “inactive”.

Turning to `O=C(Nc1ccccc1)c1cc2ccccc2[nH]1`, the Potency is 2510 nM (active).

On to `COc1ccc(-c2nnc(SC(C)C(=O)NC3CC3)o2)cc1` (stereo not drawn), for which the Potency result is “inactive”.

With `O=C(CSc1nnnn1C1CCCC1)N1CCCCC1`, the Potency was 3160 nM (active).

Take `O=C(O)c1ccc(N/N=C/c2cn(-c3ccccc3)nc2-c2cccs2)cc1`: the Potency was 447 nM (active).

For `O=C(c1cn(-c2ccccc2)nc1-c1cccnc1)N1CCN(S(=O)(=O)c2ccccc2F)CC1`, the Potency result is “inactive”.

Consider `CN(C)S(=O)(=O)c1ccc(C(=O)NCC2(N3CCOCC3)CCCCC2)cc1`, for which the Potency entry is “inactive”.

For `Nc1ccn(CC(=O)N2CCN(c3ccccn3)CC2)c(=O)n1`, the Potency result is “inactive”.

Regarding `O=c1cc(Cn2nnc(-c3ccc(Cl)cc3)n2)nc2sccn12`, the Potency entry was “inactive”.

Take `Cc1cc(C(=O)NNC(=O)c2ccccc2O)c(C)o1`: the Potency result is “inactive”.

Regarding `COc1ccc(C(=O)NC2=NCCS2)c(OC)c1`, the Potency was 1410 nM (active).

Regarding `CCC1CCC2(CC1)NC(=O)N(CC(=O)Nc1ccc(OC)cc1)C2=O` (stereo not drawn), the Potency entry was “inactive”.

Regarding `CCC(CC)c1nnc(NC(=O)C2=COCCO2)s1`, the Potency result was “inactive”.

In the case of `Cc1ccc(-c2nc(COC(=O)c3c(C)noc3C)cs2)cc1`, the Potency is 3550 nM (active).

Regarding `COc1ccc(NC(=S)N2CCCC(CO)C2)c(OC)c1` (stereo not drawn), the Potency result is “inactive”.

Take `O=C(Nc1cccc(S(=O)(=O)Nc2ccc(Cl)cc2)c1)c1ccc2c(c1)OCCO2`: the Potency result is “inactive”.

As to `O=C(NNc1ncnc2c1cnn2-c1ccccc1)c1ccco1`, the Potency entry was “inactive”.

For `O=C(Nc1cccc(Cl)c1)OCc1ccccn1`, the Potency is 3980 nM (active).

As to `Cc1ccccc1NC(=O)C1CCN(C(=O)NC2CCCCC2)CC1`, the Potency entry was “inactive”.

In the case of `CCOC(=O)c1ccc(-c2ccc(C(=O)Nc3cccnc3)o2)cc1`, the Potency is 2240 nM (active).

Take `COc1ccc(OCCNC(=O)c2cc(C3CC3)nc3c2cnn3C(C)C)cc1`: the Potency result was “inactive”.

Turning to `O=C(OCc1ccc(Br)cc1)c1cccc(-c2nnc(-c3ccccc3)o2)c1`, the Potency is 3550 nM (active).

With `CCOc1ccc(OCC(=O)OC(C)C(=O)NC2CCCCC2C)cc1` (stereo not drawn), the Potency result was “inactive”.

As to `O=C(NCc1cccnc1)c1nc(-c2cccs2)no1`, the Potency entry is “inactive”.

`Cc1ccccc1CC1(CO)CCCN(C(=O)c2cc(-c3ccccc3)no2)C1` (stereo not drawn): the Potency entry was “inactive”.

For `CCCNC(=O)c1c(Cl)cnn1-c1ccc(C)cc1`, the Potency is 2510 nM (active).

Take `Cc1ccc(-c2csc(-c3c[nH]c4ccccc34)n2)cc1`: the Potency is 2510 nM (active).

With `O=C(Nc1cccc(NC(=O)c2ccco2)c1)c1cnccn1`, the Potency entry is “inactive”.

In the case of `CCN(CC)CCN1C(=O)C(=O)/C(=C(/O)c2cnn(-c3ccccc3)c2C)C1c1cccs1` (stereo not drawn), the Potency was 2510 nM (active).

`O=C1C(C=NCC2CCCO2)=C(O)c2ccccc21` (stereo not drawn): the Potency was 2820 nM (active).

For the molecule `O=C(C[n+]1cc(Br)cc2ccccc21)c1ccc(F)cc1`, the Potency entry was “inactive”.

Consider `O=C(Nc1ccncc1)c1cc2ccccc2o1`, for which the Potency result is “inactive”.

`COc1cccc(/C=C/C(=O)OCC(=O)N2CCN(c3ccccc3)CC2)c1`: the Potency result was “inactive”.

`O=S(=O)(c1ccc(SCc2ccc(Br)cc2)nc1)N1CCOCC1`: the Potency result is “inactive”.

Take `O=C(/C=C/NCc1ccc(F)cc1)c1ccccc1`: the Potency result was “inactive”.

Regarding `CC(=O)NS(=O)(=O)c1ccc(NC(=O)C2C3C=CC(C3)C2C(=O)O)cc1` (stereo not drawn), the Potency entry was “inactive”.

Take `O=C(CCN1c2ccccc2Sc2ccccc21)Nc1ccccc1`: the Potency result is “inactive”.

`COc1ccc(C2=NOC(COC(=O)c3ccc4ccccc4n3)C2)cc1` (stereo not drawn): the Potency result is “inactive”.

Regarding `CCN1C(=O)C(=O)N(CC(=O)Nc2cc(C)ccc2C)C1=O`, the Potency entry is “inactive”.

For `Cc1ccoc1C(=O)Nc1cccc(Oc2ccccc2)c1`, the Potency is 3980 nM (active).

With `COc1cccc(-c2nc(CS(=O)CC(=O)NCc3ccc(F)cc3)c(C)o2)c1` (stereo not drawn), the Potency result is “inactive”.

`CC1(C)CC(=O)C=C(c2ccc(Cl)c(C(F)(F)F)c2)C1`: the Potency result is “inactive”.

Regarding `COc1cc(OC)cc(C(=O)NCC(=O)OCc2csc(-c3ccccc3)n2)c1`, the Potency entry was “inactive”.

For the molecule `Cc1ccc(NC(=O)c2cccc(S(=O)(=O)N3CCCc4ccccc43)c2)nc1`, the Potency result is “inactive”.

With `Cc1ccc(-n2nc3cc(C)c(NC(=O)c4cccnc4)cc3n2)cc1`, the Potency is 3550 nM (active).

As to `COc1cc(C(=O)Nc2ncccc2C)ccc1OCC(=O)N1CCOCC1`, the Potency entry was “inactive”.

Consider `Cc1cc(NC(=O)CN2C(=O)NC(CCc3ccccc3)C2=O)no1` (stereo not drawn), for which the Potency entry is “inactive”.

Turning to `CCCCN(Cc1ccccc1)C(=O)C1CCN(Cc2sccc2C)CC1`, the Potency entry was “inactive”.

Consider `CC(C)(Oc1ccc(Cl)cc1)C(=O)OCC(=O)NCCc1ccc(S(N)(=O)=O)cc1`, for which the Potency entry was “inactive”.

Regarding `COc1ccccc1C(=O)NC(CCSC)C(=O)N1CCN(C(C)=O)CC1` (stereo not drawn), the Potency result was “inactive”.

Turning to `Cc1ccc(C(=O)CSc2nc3ccccc3c(=O)n2N)o1`, the Potency was 3550 nM (active).

Consider `CS(=O)(=O)c1ccc2nc(NC(=O)C3CCCCC3)sc2c1`, for which the Potency entry is “inactive”.

Regarding `COc1cccc(-c2nnc(N(C)C(=O)c3ccno3)s2)c1`, the Potency result is “inactive”.

As for `O=C(CCNS(=O)(=O)c1ccc(Br)cc1)NCC1CCCO1` (stereo not drawn), the Potency entry was “inactive”.

As to `O=C(/C=C/c1ccc2c(c1)OCO2)NCc1ccc(F)cc1`, the Potency result is “inactive”.

Consider `COc1cccc(C(=O)Nc2nnc(S(=O)(=O)N3CCCCC3)s2)c1`, for which the Potency entry was “inactive”.

Take `CCc1noc(C)c1C(=O)Nc1nc2ccc(OC)cc2s1`: the Potency result is “inactive”.

As to `O=C(Nc1nc2cc3c(cc2s1)OCCO3)c1cccc(S(=O)(=O)N2CCOCC2)c1`, the Potency entry was “inactive”.

For `CC(=O)Oc1ccc2c(=O)oc(-c3ccc([N+](=O)[O-])cc3)nc2c1`, the Potency entry is “inactive”.

Turning to `Cc1nc(C)c(-c2csc(NCCc3ccccc3)n2)s1`, the Potency entry was “inactive”.

Consider `O=C(NCCc1ccc(F)cc1)c1ccc2nccnc2c1`, for which the Potency is 1120 nM (active).

As for `CN(C)S(=O)(=O)c1cccc(NC(=O)COc2ccc3ccccc3c2)c1`, the Potency result was “inactive”.

For the molecule `CCN(CC)c1ccc(NC(=O)CN2C(=O)NC3(CCc4ccccc43)C2=O)cc1` (stereo not drawn), the Potency entry is “inactive”.

Turning to `CCCCN(C(=O)C1=NN(c2cc(C)ccc2C)C(=O)CC1)c1c(N)n(CCC)c(=O)[nH]c1=O`, the Potency result is “inactive”.

On to `CCCCn1c(N)c(N(CCC(C)C)C(=O)COC(=O)c2cccnc2OCC)c(=O)[nH]c1=O`, for which the Potency result was “inactive”.

Regarding `CCn1c(SCC(=O)Nc2nc3ccc(OC)cc3s2)nnc1-c1ccoc1C`, the Potency result is “inactive”.

For `COc1ccc(C(=O)/C=C/c2ccc(OC3CSC3)cc2)cc1`, the Potency entry was “inactive”.

In the case of `CCCc1nc2oc3c(=O)[nH]cnc3c2c2c1COC(C)(C)C2`, the Potency entry is “inactive”.

For `Cc1ccc(NC(=O)c2cc(-c3ccccc3O)n[nH]2)cc1C`, the Potency was 2820 nM (active).

As for `COc1cc(CC(=O)NCc2cccs2)cc(OC)c1OC`, the Potency entry was “inactive”.

For the molecule `O=C(Nc1ccc(S(=O)(=O)N2CCCCC2)cc1)C1CCN(C(=O)c2ccc(F)cc2)CC1`, the Potency entry was “inactive”.

Turning to `C/C=C\C=C\C(=O)N1CC2(CC(c3cccc(NC(=O)/C(C)=C\C)c3)=NO2)C[C@H]1C(N)=O` (stereo partly drawn), the Potency result was “inactive”.

For `CC(C)Cc1nnc(NC(=O)CCc2ccccc2)s1`, the Potency result was “inactive”.

As for `CC(NCC(=O)Nc1ccccc1C(=O)NC1CC1)c1ccccc1Cl` (stereo not drawn), the Potency entry is “inactive”.

Regarding `COc1ccc(C(=O)N2CCN(c3ccc(C(C)=O)cc3F)CC2)cc1S(=O)(=O)NC1CC1`, the Potency result was “inactive”.

On to `COc1cc(C#Cc2ccc3cc(CCCO)oc(=O)c3c2)cc(OC)c1`, for which the Potency result was “inactive”.

For the molecule `COc1ccc(S(=O)(=O)N2CCN(C(C)C(=O)Nc3ccc(C(C)C)cc3)CC2)cc1` (stereo not drawn), the Potency entry was “inactive”.

As to `Cc1ccc2nc(-c3ccc(Br)cc3)cn2c1`, the Potency is 316 nM (active).

For `CC(=O)Cn1ncc(N2CCOCC2)c(Br)c1=O`, the Potency result is “inactive”.

For `COCCN(C(=O)CC1CCCCC1)c1c(N)n(CC(C)C)c(=O)[nH]c1=O`, the Potency entry was “inactive”.

Regarding `Cc1n[nH]c(=O)c2c(NC(=O)CSc3cc(Cl)ccc3Cl)oc(C)c12`, the Potency result is “inactive”.

With `CCC(C)NC(=O)CCCc1ccccc1` (stereo not drawn), the Potency entry was “inactive”.

As to `O=C(Nc1ccc([N+](=O)[O-])cc1)OCCc1ccccn1`, the Potency was 3550 nM (active).

On to `O=C(/C=C(O)/C=C/c1ccc(O)cc1)/C=C/c1ccc(O)cc1`, for which the Potency entry is “inactive”.

Regarding `Cc1ccc(NC(=O)Nc2ccccc2)c(Br)c1`, the Potency was 1780 nM (active).

In the case of `Cc1nonc1NC(=O)c1oc2ccccc2c1C`, the Potency result was “inactive”.

For `COc1ccc(-c2[nH]nc(-c3ccccc3)c2-c2nc3ccccc3[nH]2)cc1`, the Potency entry was “inactive”.

As for `O=C(CCNC(=O)c1ccccc1)Nc1nc2ccccc2s1`, the Potency result was “inactive”.

`CC(=O)Nc1cccc(-c2csc(Nc3cccc(C)n3)n2)c1`: the Potency was 1580 nM (active).

`COc1ccc([N+](=O)[O-])cc1NC(=O)CCc1ccccc1`: the Potency result was “inactive”.

Take `COC(=O)c1ccc(/C=N/NC(=O)C(=O)N2CCCCCC2)cc1`: the Potency entry was “inactive”.

With `Cc1ccc(C(=O)Nc2ccc3c(c2)OCO3)cc1S(=O)(=O)N1CCCCC1`, the Potency entry is “inactive”.

`O=C(OCC(=O)N1CCc2ccccc21)C1CCCN1S(=O)(=O)c1ccc(Cl)cc1` (stereo not drawn): the Potency entry is “inactive”.

Take `CC(=O)c1ccc2c(c1)OCCOCCOc1ccc(C(C)=O)cc1OCCOCCO2`: the Potency entry is “inactive”.

With `O=C(c1cc(COc2cccc(C(F)(F)F)c2)on1)N1CCSCC1`, the Potency result was “inactive”.

Turning to `O=c1[nH]c2cccnc2n(CCNc2ncc(C(F)(F)F)cc2Cl)c1=O`, the Potency entry is “inactive”.

Turning to `CCOc1ccc(NC(=O)COC(=O)C2CCC(=O)N2)c([N+](=O)[O-])c1` (stereo not drawn), the Potency result was “inactive”.

As for `Cn1c(N)c(C(=O)COC(=O)/C=C/c2cccc(C(F)(F)F)c2)c(=O)n(C)c1=O`, the Potency entry is “inactive”.

Turning to `COc1ccc(C(=O)NCc2nnc(SCC(=O)Nc3cccc(OC)c3)o2)cc1`, the Potency result is “inactive”.

For `O=C(COC(=O)c1cc(=O)[nH]c2ccccc12)NCc1cccc(Cl)c1`, the Potency entry was “inactive”.

For the molecule `C(=N/Nc1cc(N2CCOCC2)nc(N2CCOCC2)n1)/c1ccccc1`, the Potency result was “inactive”.

As to `COc1cccc(CC(=O)Nc2nc(-c3ccc(OC)c(OC)c3)cs2)c1`, the Potency entry was “inactive”.

In the case of `Cc1ccc(C(=O)Nc2nnc(-c3cccs3)s2)cc1C`, the Potency was 3550 nM (active).

In the case of `CCn1ccnc1CN(C)C(=O)c1cc(COc2ccc(-n3cncn3)cc2)on1`, the Potency entry was “inactive”.

For the molecule `COc1cccc(-c2cc(C(=O)N3CCN(c4ccccc4OC)CC3)no2)c1`, the Potency entry is “inactive”.

On to `CCOC(=O)C1CCCN(C(=O)c2ccc(C)c(S(=O)(=O)N3CCCCC3)c2)C1` (stereo not drawn), for which the Potency result is “inactive”.
